From PubChem
MEKK2 WT-MEK5 – raises or lowers MEK5 binding to wildtype human MEKK2 PB1 domain; Q9Y2U5; bead flow cytometry, Alexa488-MEK5 binding to MEKK2 WT; actives lie on both sides; binding response (% of control), % at 10 µM; hit rate 1.1% among 290,000; AID 1531; in the data active = binding response below about 67% or above about 130%
UBC13 inh – inhibitors of human UBC13 polyubiquitin chain formation | P61088 | TR-FRET | AID 485273 | inhibition, % at 20 µM | hit rate 0.47% among 330,000; in the data active = inhibition above about 45%, passing the limit was not always enough
ATG4B inh – inhibitors of human ATG4B cysteine protease; Q9Y4P1; ATG4B cleavage of LC3-PLA2, NBD-HPC fluorescence, 1 h; hit rate 0.51% among 340,000; AID 504462; inhibition, % at 8.33 µM; in the data active = inhibition above about 40%
MEKK2 mut-MEK5 – signal of MEK5 binding to mutant human MEKK2 PB1 domain; bead flow cytometry, Alexa488-MEK5 binding to MEKK2 mutant; percent response, % at 10 µM; hit rate 0.35% among 290,000; AID 1530; in the data active = percent response above about 24%, passing the limit was not always enough
PREPL inh – inhibits the human prolyl oligopeptidase-like enzyme; hit rate 0.68% among 320,000; inhibition, % at 5.96 µM; Q4J6C6; recombinant PREPL, fluorescence polarization activity-based probe; in the data active = inhibition above about 43%;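 note: 0% = enzyme with DMSO and 100% = wells lacking enzyme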
MEKK3 PB1 HTS – MEKK3-MEK5 PB1 interaction, increase or decrease; Q99759; bead-based flow cytometry, Alexa488-MEK5 binding to MEKK3; actives lie on both sides; 0 = blocked by unlabeled MEK5, 100 = vehicle; binding response (% of control), % at 10 µM; hit rate 1.4% among 290,000; AID 1529;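 active = binding response more than 3 SD above or below the average of its plate-row segment, actives on both sides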;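 note: Alexa488 bead fluorescence after subtracting the streptavidin-only scavenger bead signal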
Target sequence (Q99759 whole entry, looked up): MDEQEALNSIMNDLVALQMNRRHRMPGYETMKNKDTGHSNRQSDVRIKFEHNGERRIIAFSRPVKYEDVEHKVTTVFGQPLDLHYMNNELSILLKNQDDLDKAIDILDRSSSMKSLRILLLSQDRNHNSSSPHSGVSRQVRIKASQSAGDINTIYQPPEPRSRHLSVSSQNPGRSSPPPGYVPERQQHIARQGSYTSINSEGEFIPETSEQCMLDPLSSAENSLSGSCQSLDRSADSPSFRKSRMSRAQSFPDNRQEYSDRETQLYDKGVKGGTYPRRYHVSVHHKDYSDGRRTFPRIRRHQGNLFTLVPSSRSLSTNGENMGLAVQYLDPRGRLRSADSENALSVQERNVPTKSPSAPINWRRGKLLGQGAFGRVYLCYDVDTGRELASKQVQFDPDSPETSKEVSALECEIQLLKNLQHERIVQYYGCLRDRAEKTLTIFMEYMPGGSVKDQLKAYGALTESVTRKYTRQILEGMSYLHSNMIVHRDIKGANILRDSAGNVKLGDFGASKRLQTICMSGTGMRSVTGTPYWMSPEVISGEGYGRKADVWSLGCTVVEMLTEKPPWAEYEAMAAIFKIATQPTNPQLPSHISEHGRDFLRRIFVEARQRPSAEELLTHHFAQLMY
MEKK2wt confirm – raises or lowers MEK5 binding to wildtype human MEKK2, retest; bead flow cytometry, Alexa488-MEK5 binding to MEKK2 WT; actives lie on both sides; hit rate 2.4% among 5,900; binding response (% of control), % at 10 µM; shares compounds with MEKK3 PB1 HTS; in the data active = binding response below about 16% or above about 210%; inactive = in between
MEKK2mut confirm – signal of MEK5 binding to mutant human MEKK2, retest. bead flow cytometry, Alexa488-MEK5 binding to MEKK2 mutant. percent response, % at 10 µM. AID 1893. hit rate 2% among 5,900. shares compounds with MEKK3 PB1 HTS; in the data active = percent response mostly above about 71%, no sharp cut-off; inactive = mostly below about 38%;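 note: higher means compound restores mutant binding toward wildtype level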
MEKK3 confirm – MEKK3-MEK5 PB1 inhibition, single concentration confirmation; binding response (% of control), % at 10 µM; AID 1894; shares compounds with MEKK3 PB1 HTS; hit rate 1.8% among 5,900; bead flow cytometry, Alexa488-MEK5 binding to MEKK3; hits give low values;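 active = binding response below 72% of control, or above a set upper limit, though filed actives all read lower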;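 note: 100% = DMSO only wells and 0% = binding blocked by excess unlabeled MEK5; lower values mean stronger disruption of MEK5 binding to MEKK3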
* marks the source's active call; other numbers are inactive results; x = no result shown; [ ] = remark or other dose. This is a sample that favours compounds with a hit; in the whole collection about 3.1% have one here.

SMILES	MEKK2 WT-MEK5	UBC13 inh	ATG4B inh	MEKK2 mut-MEK5	PREPL inh	MEKK3 PB1 HTS	MEKK2wt confirm	MEKK2mut confirm	MEKK3 confirm
CCOC(=O)c1ccc(N2CCN(c3ccc(F)cc3)CC2)c(NC(=O)Nc2cccc(OC)c2)c1	107	13	-1	0	21	90	x	x	x
COc1ccc(Cc2nn3c(-c4cc(OC)c(OC)c(OC)c4)nnc3s2)cc1	100	11	-20	0	26	100	x	x	x
Cc1cccc(NC(=O)CN2C(=O)N/C(=C/c3ccc(C)o3)C2=O)c1	105	x	10	1	-4	129*	103	4	99
CCOC(=O)c1cn[nH]c1NC(=S)Nc1ccc(OC)cc1	62	-4	-4	-21	5	50*[inhibitor]	106	-1	106
Nc1ccc(-c2ccc(N)c(C(=O)O)c2)cc1C(=O)O	46*[inhibitor]	-9	-1	-12	4	44*[inhibitor]	102	-3	102
Cc1ccc2nc(N3CCN(C(=O)CCCC(=O)O)CC3)nc(-c3ccccc3)c2c1	108	5	2	8	-5	110	x	x	x
CCN(C(=O)CSc1nncn1-c1ccccc1)c1c(N)n(Cc2ccccc2)c(=O)[nH]c1=O	89	13	-3	-2	-6	63*[inhibitor]	102	-3	103
COc1ccc(Cl)cc1NC(=O)CCNC(=O)OCc1ccccc1	88	10	-6	-8	1	82	x	x	x
COc1ccc(CCN2C(=O)C(O)=C(C(C)=O)C2c2ccccc2OC)cc1OC (stereo unspecified)	90	-8	-1	-4	4	85	x	x	x
CCCCC(=O)OCC(=O)c1cc(C)n(-c2c(C)n(C)n(-c3ccccc3)c2=O)c1C	83	10	-3	-3	6	65*[inhibitor]	90	-10	89
COc1ccc(C(CC(=O)N2CCOCC2)c2c(O)cc(OC)cc2OC)cc1 (stereo unspecified)	165*	0	2	0	11	133*	102	4	96
CC(C)(C)c1cc(C(=O)N/N=C/c2ccncc2)n[nH]1	101	-7	10	2	-3	100	x	x	x
COc1ccc(CNCCC(c2ccc(OC(C)C)cc2)c2ccccc2OC)cc1 (stereo unspecified)	193*	31	-4	47*	-7	112	181	41	111
COc1cc(C(=O)NCCNC(=O)c2ccco2)cc(OC)c1OC	x	x	5	x	x	x	x	x	x
CCOC(=O)c1c(C)n(C)c2ccc(OC(=O)c3ccoc3)cc12	97	0	-3	-7	28	98	x	x	x
C#CCOCCOCCOCCNc1nc(N2CCOCC2)nc(N2CCN(C(=O)[C@H](CCCCN)n3cc(CCCC)nn3)CC2)n1	x	x	-1	x	x	x	x	x	x
CCOc1ccc(CN(C)C(=O)c2ccc(S(=O)(=O)N(C)c3ccccc3OC)cc2)cc1	x	-3	2	x	0	x	x	x	x
CCSC1=NCCN1S(=O)(=O)c1ccccc1	58	9	4	-16	0	50*[inhibitor]	103	-2	106
CC(=O)OCCNc1cc(N2CCN(C)CC2)c2noc3c2c1C(=O)c1ccccc1-3	94	x	-13	7	x	87	x	x	x
CC1CCN(CCCNC(=O)C2CCN(S(=O)(=O)N3CCCCC3)CC2)CC1	115	0	-3	13	-2	123*	103	0	102
C#CCOCCOCCOCCNc1nc(N2CCN(C(=O)[C@H]([C@@H](C)CC)n3cc([C@@H](N)CC(C)C)nn3)CC2)nc(N2CCN(C(=O)[C@H](CCCCN)n3cc([C@@H](N)CC(C)C)nn3)CC2)n1	151*	55*	9	23	13	105	150	25	107
Cc1c(-c2ccc(Cl)cc2)[n+](=O)c2c(n1[O-])CCCC2	102	4	-1	-1	3	104	x	x	x
Nc1cccc(-c2nc3cc(S(=O)(=O)c4ccc5oc(-c6cccc(N)c6)nc5c4)ccc3o2)c1	71	-6	6	-27	10	69*[inhibitor]	86	-18	92
